CBFb RUNX1 block: qHTS Assay for Compounds Blocking the Interaction Between CBF-beta and RUNX1 for the Treatment of Acute Myeloid Leukemia | Runt-related transcription factor 1 (Homo sapiens) + Core-binding factor subunit beta … | AlphaScreen CBFb-His/RUNX1-biotin binding, biochemical | Potency, µM (doses to about 59.8 µM), actives largely listed as inhibitors | 230,000 tested, under 10 active
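Inhibition was taken as any reduction in AlphaScreen signal from the CBF-beta–RUNX1 pair (His and biotin tags, 30 nM each), measured after compound (15 min) and bead (90 min) incubations at room temperature.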
DRD3 agonist: qHTS of D3 Dopamine Receptor Agonist: qHTS; max activation, %; D3R DiscoveRx beta-arrestin cells, luminescence, 90 min; AID 652048, 2013; 410,000 compounds, 0.58% hits; in the data active = max activation above about 30%
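Agonist-mode cell screen: cells plated at 1500/well and incubated overnight at 37 °C, then exposed to library compounds for 90 min at 37 °C. Detection reagent was added for 30–60 min at room temperature, and luminescence was read.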
MBNL1-CUG inh: qHTS Assay for Inhibitors of MBNL1-poly(CUG) RNA binding | Muscleblind-like protein 1 (Homo sapiens), Q9NR56 | 280,000 compounds, 0.036% hits | Potency, µM (titrated, usually from 57.5 µM), most hits filed as inhibitors | TR-FRET MBNL1-His/biotin-(CUG)12 binding, 665/545 ratio; active = well fitted inhibition curve with a large enough effect in the signal ratio, with a control signal flat, not every such curve was filed as active; inconclusive = small, poorly fitted or top-dose-only effect, or effect the other way, or a change in a side signal; inactive = no such curve, though single readings can be large or run the other way; the % refers to the signal ratio
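TR-FRET between His-tagged MBNL1 and biotin-(CUG)12 RNA, detected with Tb anti-His antibody (0.055 ng/ul) and streptavidin-XL665 (5 nM), 60 min at room temperature. Compounds titrated 92 nM to 58 uM; 665/545 nm ratio normalized to buffer and complex controls.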
Integrin act MD: qHTS for Activators of Integrin-Mediated Alleviation for Muscular Dystrophy. alpha7betagal myoblasts, beta-gal FDG fluorescence, 48 h. Potency, µM (titrated, usually from 38.3 µM), actives largely listed as activators. 350,000 compounds, 0.064% hits; also: nearly all actives have a fitted effect of over 60% in size
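alpha7betagal+/- myoblasts (passage 13, 250/well) treated 48 h at 37C with compounds at 1:260 dilution of DMSO stock. Lysed, then beta-galactosidase activity read as FDG fluorescence (ex 480/em 540) after 30 min, with pre-read for autofluorescence.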
D3 antag: qHTS of D3 Dopamine Receptor Antagonist: qHTS. D3R cells, DiscoveRx beta-arrestin luminescence, antagonist mode; active compounds read low. max response, negative = inhibition, %. 360,000 compounds, 2.5% hits. AID 652054, 2013; in the data active = max response below about -50%; inconclusive = no clear call, values can overlap the other calls
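Cells expressing the human receptor were seeded at 1500 cells/well, incubated overnight at 37 degrees C in 5% CO2, then exposed to library compounds with dopamine controls for 90 minutes at 37 degrees C before luminescent detection.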
PTHR1 ag: qHTS for PTHR1 Agonists: Primary Screen | HEK293 GP2 PTHR1 cells, GloSensor cAMP luminescence, 1 h | Potency, µM (highest dose often 115 µM), actives largely listed as activators | 410,000 compounds, 0.075% hits | AID 743266, 2014; also: nearly all actives have a fitted effect of over 55% in size
Target sequence (Q03431 whole entry, looked up): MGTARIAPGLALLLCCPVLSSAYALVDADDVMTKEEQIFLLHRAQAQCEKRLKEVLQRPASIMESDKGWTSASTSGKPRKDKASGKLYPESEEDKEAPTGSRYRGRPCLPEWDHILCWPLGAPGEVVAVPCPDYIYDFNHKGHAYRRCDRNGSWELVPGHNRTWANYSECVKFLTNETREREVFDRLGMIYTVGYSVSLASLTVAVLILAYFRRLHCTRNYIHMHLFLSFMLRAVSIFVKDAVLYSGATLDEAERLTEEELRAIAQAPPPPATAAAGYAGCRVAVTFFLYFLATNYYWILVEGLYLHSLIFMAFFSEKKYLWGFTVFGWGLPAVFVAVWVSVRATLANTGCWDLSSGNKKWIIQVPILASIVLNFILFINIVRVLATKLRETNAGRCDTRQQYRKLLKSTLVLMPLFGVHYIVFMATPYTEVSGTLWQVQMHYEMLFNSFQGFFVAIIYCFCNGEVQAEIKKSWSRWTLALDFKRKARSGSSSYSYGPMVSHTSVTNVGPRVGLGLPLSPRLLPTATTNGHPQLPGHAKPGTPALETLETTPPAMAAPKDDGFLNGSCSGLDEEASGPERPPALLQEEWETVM
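HEK-293-derived GP2 cells expressing PTHR1 and a GloSensor cAMP reporter, 3,000/well, plated overnight, given luciferin plus IBMX (each 0.5 mM as added) for 1 h at 37 °C, then compound for 1 h at 37 °C. Luminescence was read after 15 min at room temperature.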
Numbers stand for hits; - = inactive; ? = inconclusive; . = no result shown; [ ] = remark or other dose. Compounds with a hit are over-represented: about 2.8% of the library has one in this group of screens. Unless noted, calls follow the shape of the dose curve; as a rule, active = well fitted curve in the direction sought with a large enough effect; inconclusive = small, poorly fitted or top-dose-only effect, or another doubt; inactive = no such curve, though single readings can be large; an effect the other way counts as inactive or inconclusive.

SMILES	CBFb RUNX1 block	DRD3 agonist	MBNL1-CUG inh	Integrin act MD	D3 antag	PTHR1 ag
COc1ccc(C(=O)Nc2nc(-c3ccc([N+](=O)[O-])cc3)c(-c3ccc(OC)cc3)s2)cc1	-	-	-	-	-52	-
CC(=O)Nc1ccc(Nc2nc(C)nc3c2nnn3Cc2ccccc2Cl)cc1	.	-	-	-	-74	-
Cc1cccc(NC(=O)c2ccc(CN3CCc4ccccc4C3)cc2)c1C	-	-	-	-	-78	-
COc1ccc(/C=N/Nc2nccnc2Cl)c(OC)c1	-	-	?	-	-	-
COc1ccc(NC(=O)CN(C)C(=O)c2cccc(S(=O)(=O)N3CCN(c4ccc(F)cc4)CC3)c2)cc1	.	-	.	-	-	-
NC(c1csc(Nc2ccc(C(F)(F)F)cn2)n1)C1CCCCC1 (stereo not drawn)	.	-	.	.	-53	-
CCCS(=O)(=O)N1CCCC(C(=O)NCCCN2CCN(c3ccccc3F)CC2)C1 (stereo not drawn)	-	31	-	-	-53	-
COc1ccc(S(=O)(=O)c2nnn(-c3cc(Cl)c(OC)cc3OC)c2C)cc1	.	-	.	.	.	-
O=C(CN1c2cccc3cccc(c23)S1(=O)=O)Nc1ccc(F)c(F)c1F	.	-	.	-	-	-
CC(O)CCc1ccc(O)cc1 (stereo not drawn)	-	-	-	-	-	-
O=C(NCCc1ccc(Cl)cc1)C(=O)NCC(c1ccc2c(c1)OCO2)N1CCOCC1 (stereo not drawn)	.	-	.	.	.	-
Cc1ccc(C(c2nnnn2CCC(C)C)N2CCN(C)CC2)cc1 (stereo not drawn)	-	-	-	-	-67	-
CC(OCC(O)CNCC1COc2ccccc2O1)c1ccc(Cl)cc1 (stereo not drawn)	-	-	-	-	-68	-
CCn1c2c(c3cc(Br)ccc31)CCC/C2=N\O	-	36	-	-	-	-
C1CCCC1	-	.	.	.	.	.
Cc1ccc(NC(=O)CSc2nc(=O)n(Cc3cccnc3)c3c2CCC3)cc1F	.	-	.	.	.	-
CC1(c2ccccc2)NC(=O)N(CC(=O)Nc2ccc([N+](=O)[O-])cc2)C1=O (stereo not drawn)	-	-	?	-	-	-
O=C(NCCCN1CCN(c2ccccc2F)CC1)Nc1ccccc1[N+](=O)[O-]	-	-	?	-	-88.8	-
CCOC(=O)c1c(NC(=O)CSc2nnc(C)c(=O)[nH]2)sc(C)c1-c1ccc(C)cc1	-	-	-	-	-	-
Cc1ccc(C(=O)N2CCN(Cc3ccc4c(c3)OCO4)CC2)o1	-	-	-	-	-61.9	-
CCOC(=O)C(=CNc1cccc(C)c1C)C(=O)OCC	-	39.3	-	-	-	-
COc1ccc(OC)c(NC(=O)CSc2ccc3nnc(-c4cccnc4)n3n2)c1	-	-	-	-	-	-
C[C@@H]1CN([C@@H](C)CO)C(=O)CCCn2nncc2CO[C@H]1CN(C)C(=O)Nc1ccccc1F	.	-	.	-	-	-
Cc1ccc(S(=O)(=O)NC(CC(C)C)C(=O)NCC(c2ccco2)N2CCCCC2)cc1 (stereo not drawn)	.	-	.	-	-79	-
Cc1ccc(N2CC(C(=O)N3CCC(C(=O)Nc4nnc(C(C)(C)C)s4)CC3)CC2=O)cc1 (stereo not drawn)	.	-	-	-	-	-
SMILES	CBFb RUNX1 block	DRD3 agonist	MBNL1-CUG inh	Integrin act MD	D3 antag	PTHR1 ag
Cc1ccc(C(=O)N2CCC(C(=O)Nc3cccc([N+](=O)[O-])c3)CC2)cc1	.	-	?	-	?	-
COc1ccc(C2=Nc3ccc(OC(F)(F)F)cc3NC(c3cccnc3)=N2)cc1	.	36	.	.	.	-
CC(C)CCN1CCN(Cc2cccc(C(F)(F)F)c2)CC1CCO (stereo not drawn)	-	-	?	-	-112	-
COc1ccc2c(c1)CCC1C2=NN(/C(C)=C/C(C)=O)C1c1cccc(F)c1 (stereo not drawn)	-	-	-	-	-58.0	-
c1ccc2c(c1)CCc1ccccc1C2=C1CCNCC1	.	-	.	?	-85	-
C[C@@H](NC(=O)c1nc[nH]c1C(=O)NCC(=O)OCc1ccccc1)c1ccccc1	.	47.2	-	-	-	-
CCCN(CCC)Cc1cc2ccccc2c2c1COC2	-	-	-	-	-64	-
COC(=O)c1cc2c(ccn2-c2ccc(F)cc2)n1Cc1ccc(OC)cc1	-	-	.	-	-	-
S=c1nc(-c2cccc(Cl)c2)[nH][nH]1	-	-	-	-	-55	-
Cc1ccc(NC(=O)C2CCCCC2C(=O)O)cc1Cl (stereo not drawn)	-	-	-	-	-	-
NC(=O)CC(NC(=O)Cc1ccc(Cl)cc1)c1ccc(NC2CC3CCC2C3)c([N+](=O)[O-])c1 (stereo not drawn)	.	-	?	-	-63.4	-
CN1CCN(CCCNC(=O)c2ccc(NC(=O)C3=CSCCO3)cc2)CC1	.	-	-	?	-	-
Cc1ccc(C(=O)/C=C/Nc2ccccc2C(N)=O)cc1	-	-	?	-	-80.3	-
N#Cc1ccc(N)cc1OCCCN1CCCCC1	.	-	.	-	-52	-
CC1CCN(c2ccc3c(c2)S(=O)(=O)c2cccc(C(=O)NCc4ccc(F)cc4)c2C3=O)CC1	.	-	.	-	-	-
O=C(Nc1ccccc1F)c1ccc([N+](=O)[O-])s1	-	-	.	12.6µM	-	-
CCNC(=O)C1CCCN(C(=O)c2ccc(OC)cc2)CC1 (stereo not drawn)	.	-	.	.	-	-
CCOc1ccc2[nH]c(=O)c(CN(Cc3cccs3)Cc3nnnn3C(C)(C)CC)cc2c1	-	31	-	-	-	-
CCN1C(=O)[C@H]2[C@@H](c3ccc(-c4ccc(C(C)=O)cc4)c(OC)c3)N[C@@](Cc3ccccc3)(C(=O)OC)[C@H]2C1=O	.	-	.	-	-59	-
S=c1nc(-c2cc(Cl)cc(Cl)c2)[nH][nH]1	-	-	.	-	?	-
COc1cc(/C=C(\C#N)C(=O)NCC2CCCO2)ccc1OC(=O)c1ccco1 (stereo not drawn)	.	-	.	-	-52.7	-
O=C(O)[C@@H](O)[C@H](O)[C@H](O)[C@@H](O)C(=O)O (tested in a mixture with another compound)	.	-	.	.	.	.
CN(C)CCN1CCN(C2CN(Cc3cn(Cc4ccc(Cl)cc4)nn3)S(=O)(=O)C2)CC1 (stereo not drawn)	.	-	.	.	-51	-
CCc1ccc(S(=O)(=O)Nc2ccc3c(c2)n(C)c(=O)c(=O)n3C)cc1	.	-	.	.	.	-
Cc1ccc(N2CCn3c2nc2c3c(=O)n(CCCc3ccccc3)c(=O)n2C)cc1	.	-	.	.	.	-
COCc1cc(C)nc2sc3c(c12)NC(c1ccc(O)cc1)N(c1ccc(C)cc1)C3=O (stereo not drawn)	.	-	.	.	.	-
O=S(=O)(NCCc1ccccc1)c1cccc(S(=O)(=O)N2CCOCC2)c1	-	-	-	-	-	-
